Compound activity deposited in PubChem by National Center for Advancing Translational Sciences (NCATS).
This is a sample that favours compounds with a hit; in the whole collection about 9.5% have one here.
NPSR antag: qHTS Assay for Antagonists of the Neuropeptide S Receptor: cAMP Signal Transduction. Q6W5P4. 220,000 compounds, 1% hits. CHO-NPSR cells, cAMP TR-FRET, antagonist mode. AID 1461, 2008. Potency, µM (titrated, usually from 38.3 µM), without a hit: at the highest dose activity change, negative = inhibition, actives largely listed as inhibitors; also: nearly all actives have a fitted effect of over 50% in size
Tau fibril ThT: qHTS for Inhibitors of Tau Fibril Formation, Thioflavin T Binding; 270,000 compounds, 2.1% hits; recombinant tau K18 P301L, heparin-induced fibrillization, ThT fluorescence; Potency, µM (series often up to 57.4 µM), for inactives: at the top dose activity, negative = inhibition, actives largely listed as inhibitors; Microtubule-associated protein tau (Homo sapiens), P10636; also: nearly all actives have a fitted effect of over 55% in size
Target sequence (P10636 561-689 P618L limits assumed): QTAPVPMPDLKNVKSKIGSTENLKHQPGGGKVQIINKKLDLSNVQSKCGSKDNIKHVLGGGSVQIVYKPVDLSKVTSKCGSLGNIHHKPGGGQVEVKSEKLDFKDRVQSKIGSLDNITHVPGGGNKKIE
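Recombinant human tau K18 fragment […] carrying P301L, 15 uM unlabeled plus 0.24 uM Alexa 594-labeled, was fibrillized with 20 uM heparin in 100 mM sodium acetate pH 7 for 6 hr at 37 C; 30 uM ThT fluorescence read after 1 hr.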
Tau FP inhib: qHTS for Inhibitors of Tau Fibril Formation, Fluorescence Polarization; 280,000 compounds, 0.39% hits; K18 P301L tau heparin fibrillization, Alexa594 FP, 6 h; Microtubule-associated protein tau (Homo sapiens), P10636; AID 1468, 2008; Potency, µM (doses to about 57.7 µM), for inactives: top-dose activity, negative = inhibition, most hits filed as inhibitors; also: nearly all actives have a fitted effect of over 55% in size
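Quantitative HTS format: compounds meet 15 uM recombinant K18 P301L tau and Alexa 594-tau tracer in 100 mM sodium acetate pH 7; 20 uM heparin triggers fibrillization at 37 C over 6 hr; FP gives the signal.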
Tau fluor counter: Counterscreen qHTS for Inhibitors of Tau Fibril Formation, Fluorescence Polarization; tau K18 P301L Alexa594 fluorescence, heparin fibrillization; Potency, µM (top dose mostly 57.7 µM), inactives show at the top dose activity change, negative = decrease; 280,000 compounds, 0.93% hits; also: nearly all actives have a fitted effect of over 55% in size
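Human tau K18 P301L (15 uM unlabeled, 0.24 uM Alexa 594-labeled) in 100 mM sodium acetate pH 7 with 20 uM heparin, 6 hr at 37 C. ThT 30 uM added, 1 hr ambient; Alexa 594 FP and total fluorescence read at 555/632 nm.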
ALDH1A1 block: qHTS Assay for Inhibitors of Aldehyde Dehydrogenase 1 (ALDH1A1); Potency, µM (titrated, usually from 75.3 µM), inactives show at the top dose activity, negative = inhibition, most hits filed as inhibitors; 220,000 compounds, 7.3% hits; AID 1030, 2008; Purified ALDH1A1, NADH fluorescence, propionaldehyde substrate; active = well fitted inhibition curve with a large enough effect, not every such curve was filed as active; inconclusive = small, poorly fitted or top-dose-only effect, or another doubt; inactive = no such curve, though single readings can be large or run the other way;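 also: plate controls were no enzyme wells and a reference inhibitor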
Target sequence (P00352 whole entry, looked up): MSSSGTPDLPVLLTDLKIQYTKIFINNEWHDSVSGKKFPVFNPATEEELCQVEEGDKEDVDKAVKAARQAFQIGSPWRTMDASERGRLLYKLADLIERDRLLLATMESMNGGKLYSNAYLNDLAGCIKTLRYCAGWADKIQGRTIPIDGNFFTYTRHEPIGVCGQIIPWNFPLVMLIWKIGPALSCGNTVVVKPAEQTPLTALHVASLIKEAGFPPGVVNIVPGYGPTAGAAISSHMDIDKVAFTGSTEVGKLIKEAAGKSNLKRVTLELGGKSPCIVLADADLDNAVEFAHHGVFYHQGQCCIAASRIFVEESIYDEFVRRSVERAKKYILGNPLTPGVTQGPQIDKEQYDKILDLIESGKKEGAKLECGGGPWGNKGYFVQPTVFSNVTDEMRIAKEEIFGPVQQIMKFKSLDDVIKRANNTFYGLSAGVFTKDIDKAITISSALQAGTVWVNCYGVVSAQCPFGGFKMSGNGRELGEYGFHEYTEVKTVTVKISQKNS
HPGD inh: qHTS Assay for Inhibitors of HPGD (15-Hydroxyprostaglandin Dehydrogenase); purified HPGD, NADH fluorescence kinetic, PGE2 substrate; Potency, µM, without a hit: at the top dose activity change, negative = inhibition, usual class: inhibitors; 150,000 compounds, 4.3% hits; AID 894, 2007; active = well fitted inhibition curve with a large enough effect, not every such curve was filed as active; inconclusive = small, poorly fitted or top-dose-only effect, or another doubt; inactive = no such curve, though single readings can be large or run the other way
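20 nM HPGD preincubated 15 min at room temperature with compound in 50 mM Tris-HCl pH 8, 0.01% Tween 20. Started with 1 mM NAD+ and 30 uM prostaglandin E2; NADH fluorescence (360/450 nm) read 5 times over 30-s intervals, last minus first.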
* marks the source's active call; other numbers are inactive results; ? = inconclusive; . = no result given; [ ] = remark or other dose. Unless noted, calls follow the shape of the dose curve; as a rule, active = well fitted curve in the direction sought with a large enough effect; inconclusive = small, poorly fitted or top-dose-only effect, or another doubt; inactive = no such curve, though single readings can be large; an effect the other way counts as inactive or inconclusive. Unless noted, % is scaled to controls: 0 for no effect and ±100 for the full control effect; potency is read from the fitted curve at half-maximal effect.

SMILES	NPSR antag	Tau fibril ThT	Tau FP inhib	Tau fluor counter	ALDH1A1 block	HPGD inh
C[C@@](O)(CNS(=O)(=O)c1ccccc1)c1ccccc1	.	.	.	.	-2.7%[13.5 µM]	-2.7%
COc1cc(S(=O)(=O)NCCc2c(C)[nH]c3ccccc23)c(C)cc1C	.	?	?	12.6µM*[quencher]	.	.
COc1cccc(C2c3c(oc4ccccc4c3=O)C(=O)N2CCCN2CCOCC2)c1 (stereo unspecified)	14.0%	-15.1%	2.0%	-10.4%	?	-10.9%
Cc1ccc(C2C(C#N)=C(N)Oc3c2sc2ccccc32)o1 (stereo unspecified)	6.9%[7.67 µM]	14.1µM*	?	?	?	?
CC(C)c1onc(C(=O)N2CCOCC2)c1[N+](=O)[O-]	13.7%	-6.3%	?	-9.0%	0.1%	.
CC(NC(=O)CSc1nc2ccc(N)cc2s1)c1ccccc1 (stereo unspecified)	-4.4%	-15.8%	-3.4%[2.34 µM]	-14.2%	?	.
Cc1ccc(NC(=O)Cn2c(SCc3cccc(F)c3)nc3ccncc32)c(C)c1	.	-8.8%	-10.6%	-8.8%	.	.
O=C(c1noc2c1CCc1ccccc1-2)N1CCc2ccccc2C1	-13.6%[46.1 µM]	-14.1%	-0.9%	-3.4%	?	15.8µM*
CC(=O)c1ccc(Nc2ccc(-c3ccccc3C)nn2)cc1	-12.1%	?	4.4%	?	7.08µM*	.
COc1cccc(N2CCN(CC(=O)C34CC5CC(CC(C5)C3)C4)CC2)c1	-6.6%[46.1 µM]	?	-1.1%	-8.5%	15.8µM*	-7.5%
CCCCOc1cccc(C(=O)NC(=S)Nc2cccnc2)c1	-2.4%	1.6%	3.4%	2.1%	25.1µM*	-11.8%
COc1cc(/C=C(\C#N)c2nc3ccc(C)cc3[nH]2)c([N+](=O)[O-])cc1OC	-15.7%[46.1 µM]	14.1µM*	13.1%	?	3.7%	-12.1%
Cc1cccc(C(=O)Nc2nnc(S(=O)(=O)N3c4ccccc4CC3C)s2)c1 (stereo unspecified)	.	?	0.0%	-22.2%	.	.
O=c1oc2ccccc2c(NCc2ccccc2)c1[N+](=O)[O-]	7.6%	-14.1%	-7.4%	-10.3%	11.2µM*	25.1µM*
O=C(O)CSc1ncnc2c1oc1ccccc12	-17.7%[46.1 µM]	-16.6%	-8.3%	-7.8%	5.6%	.
CN(C)CCCN1C(=O)C(=O)/C(=C(/O)c2ccc(S(=O)(=O)N(C)C)cc2)C1c1ccncc1 (stereo unspecified)	.	.	.	.	25.1µM*	-8.5%
C=CC(C1=CC(=O)C(OC)=CC1=O)c1ccc(OC)cc1 (stereo unspecified)	.	15.8µM*	?	?	?	?
COc1ccc(CCNC(=O)C(=O)NCC(c2ccco2)S(=O)(=O)c2ccc(C)cc2)cc1 (stereo unspecified)	.	4.8%	-6.6%	-1.9%	.	.
CCCC(=O)N(c1ccc2oc3c(c2c1)CCCC3)S(=O)(=O)c1ccc(CC)cc1	.	-14.5%	9.2%	-11.2%	.	.
CCn1c(CNc2ccc(F)cc2)nnc1SCC(=O)N1CCCc2ccccc21	-11.2%[46.1 µM]	-4.8%	1.4%	-5.0%	?	-17.5%
O=C(Nc1cccc(C(F)(F)F)c1)Nc1ccc2snnc2c1	.	12.7%	17.8µM*	?	.	.
Cc1cccc(C)c1OCC(=O)N/N=C/C=C/c1ccco1	-19.4%	?	-2.1%	-12.8%	12.6µM*	.
Nc1cc2sc(-c3ccc(C(=O)O)cc3)nc2cc1Cl	-29.0%	?	1.7%	-21.2%	?	?
COc1ccc(C(=O)Nc2ccc(-c3ccc(C)o3)cc2)cc1S(=O)(=O)N1CCOCC1	?	?	0.6%	?	?	-13.7%
O=C(O)CCC(=O)OC[C@@H](NC(=O)C(Cl)Cl)C(O)c1ccc([N+](=O)[O-])cc1 (stereo partly specified)	.	-4.7%	5.1%	-12.9%	-13.9%	-1.5%
SMILES	NPSR antag	Tau fibril ThT	Tau FP inhib	Tau fluor counter	ALDH1A1 block	HPGD inh
CC(C)(C)OC(=O)N[C@@H](Cc1ccccc1)c1nnc(S(=O)(=O)Cc2cccc(F)c2)o1	?	9.7%	-1.8%	7.1%	?	3.98µM*
CCN(CC)CCCC(C)n1c(-c2ccccc2)nc2c(N(CCOC)CCOC)nc(C)nc21 (stereo unspecified)	.	-2.4%	-2.2%	-1.1%	?	?
O=C(CSc1n[nH]c(-c2cccnc2)n1)Nc1ccccc1	3.0%[46.1 µM]	-2.6%	?	-11.1%	1.4%	10µM*
CC(C)C[C@H](NC(=O)OC(C)(C)C)c1nnc(SCc2ccccc2)o1	?	-18.2%	3.8%	-9.2%	-11.1%	-11.2%
CCOC(=O)c1c(C)oc2ncnc(Nc3ccc(OC)cc3OC)c12	.	0.9%	7.5%	-1.3%	.	.
O=C(c1cnccn1)N1CCC2(CC1)CN(c1ccncc1)C2	.	.	.	.	-1.8%	-9.7%
CC(NC(=O)CSc1nc2c(c(C(F)(F)F)n1)CCc1ccccc1-2)c1ccccc1 (stereo unspecified)	?	?	-9.2%	-20.2%	-5.6%	-16.9%
Cc1ccccc1Nc1scc(-c2ccc(Cl)cc2)[n+]1-c1ccccc1C	7.94µM*	?	-3.2%	-11.6%	?	.
Nc1nnc(CSCc2ccc(F)cc2)s1	-1.8%[46.1 µM]	9.7%	2.4%	2.9%	10µM*	22.4µM*
Cc1cnc(CNc2ccnc(-c3ccccc3Cl)n2)cn1	.	-13.1%	2.2%	-12.8%	-3.4%	-5.3%
CC1(C)CC(=O)C2=C(C1)OC(N)=C(C#N)C2C1C=CCCC1 (stereo unspecified)	-8.7%[46.1 µM]	-2.4%	9.5%	-0.8%	3.98µM*	-24.9%
CCN(CC)S(=O)(=O)c1ccc2c(c1)nc(SCC(=O)N1CCOCC1)n2-c1ccccc1OC	-23.2%[46.1 µM]	-8.3%	-0.3%	-5.1%	9.5%	-18.4%
Cc1ccc(C(c2c(O)cc(C)n(Cc3ccco3)c2=O)N2CCC(C)CC2)cc1 (stereo unspecified)	.	?	-9.3%	-14.6%	.	.
NC(=S)NNC(=O)Nc1ccc(Cl)c(Cl)c1	8.5%	6.3%	-3.6%	-0.1%	28.2µM*	-19.8%
CCOc1ccc(C2c3c(oc4ccccc4c3=O)C(=O)N2CCCN2CCOCC2)cc1 (stereo unspecified)	-3.2%[46.1 µM]	?	-0.5%	0.2%	6.31µM*	-17.8%
Cc1cc(O)c(C(C)C)cc1N=Cc1ccccc1O	34.6%	3.55µM*	8.91µM*	?	-9.1%[13.5 µM]	-9.8%
COc1cc(C(=O)NCc2nc(-c3ccc(Cl)cc3)no2)cc(OC)c1OC	.	-6.4%	-9.7%	-19.7%	.	.
COc1ccc(C2Nc3ccc4ccccc4c3-c3c2c(=O)oc2ccccc32)cc1 (stereo unspecified)	7.94µM*	6.3%	?	?	?	?
CC1=C(c2ccc(C)c(C)c2)S(=O)(=O)N=C1N1CCC(C(=O)NCCc2ccco2)CC1	.	-17.3%	?	0.1%	.	.
CCCCNC(=O)CCC1N=C2c3ccccc3N=C(SCC(=O)NCCc3ccc(OC)c(OC)c3)N2C1=O (stereo unspecified)	.	4.1%	-3.7%	0.6%	.	.
CCOC(=O)c1sc2nc3c(SCC(=O)O)cc(C(=O)c4cc(F)ccc4O)cn3c(=O)c2c1C	-34.1%	12.6µM*	-9.2%	-9.6%	-15.4%	-25.9%
